Lassa entry inh: inhibitors of Lassa virus binding or cell entry; Lassa virus pseudotype entry inhibition, cell reporter; Potency, µM (top dose mostly 37.9 µM), inactives show at the highest dose activity change, negative = inhibition, most hits filed as inhibitors; hit rate 1.2% among 300,000; AID 540256; calls by dose curve; tested in HEK293 cells; also: potency is read from the fitted curve at half-maximal effect; % is scaled to controls: 0 for no effect and ±100 for the full control effect; nearly all actives have a fitted effect of over 50% in size
Shiga inhibitor: blocks Shiga toxin action in Vero cells | Vero cells, Shiga toxin protein synthesis inhibition reporter | inhibition, % at 38.7 µM | hit rate 9.2% among 290,000; in the data active = inhibition mostly above about 28%, no sharp cut-off; inactive = mostly below about 43%; also: 0% is about no effect
Pf growth 96h: inhibits malaria parasite growth, 96 h. hit rate 6.9% among 320,000. P. falciparum luciferase reporter growth, 96 h. Potency, µM (doses to about 28.7 µM), inactives show at the top dose activity change, negative = inhibition, hits mostly inhibitors; also: potency is read from the fitted curve at half-maximal effect; % is scaled to controls: 0 for no effect and ±100 for the full control effect
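Erythrocytes infected with luciferase-expressing P. falciparum were dispensed at 2% hematocrit and 0.05% parasitemia (final), then incubated with compounds 96 hours at 37 C in 5% CO2. Luminescence after detection reagent addition reported growth.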
Pf growth 48h: inhibits P. falciparum growth in the first generation, 48 h; AID 504832; P. falciparum luciferase growth in erythrocytes, 48 h; Potency, µM (titrated, usually from 28.7 µM), for inactives: top-dose activity change, negative = inhibition, actives largely listed as inhibitors; hit rate 5.9% among 310,000; also: potency is read from the fitted curve at half-maximal effect; % is scaled to controls: 0 for no effect and ±100 for the full control effect
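Compounds are pin-transferred into medium, infected erythrocytes (2% hematocrit, 0.1% parasitemia final) are added, and plates sit one parasite generation at 37 C in 5% CO2. Detection reagent is then added and luminescence measured.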
CHX counter: affects cycloheximide protein synthesis inhibition readout, counter-screen. cell reporter, cycloheximide protein synthesis inhibition counterscreen. max response, %. hit rate 12% among 300,000; in the data active = max response mostly above about 13%, no sharp cut-off; inactive = mostly below about 14%; also: read at 38.3 µM for the half of the compounds with a filed dose; 0% is about no effect
Marburg entry inh: blocks Marburg virus binding to or entry into cells | Marburg virus pseudotyped entry inhibition, cell reporter | Potency, µM (titrated, usually from 37.8 µM), for inactives: at the top dose activity change, negative = inhibition, actives largely listed as inhibitors | hit rate 1.8% among 300,000 | AID 540276; calls by dose curve; tested in HEK293 cells; also: potency is read from the fitted curve at half-maximal effect; % is scaled to controls: 0 for no effect and ±100 for the full control effect
Active calls of the source: *; ? = inconclusive; . = no result shown; [ ] = remark or other dose. Most compounds without a hit are left out; they make up all but 19% or so of the library. Unless noted, calls follow the shape of the dose curve; as a rule, active = well fitted inhibition curve with a large enough effect; inconclusive = small, poorly fitted or top-dose-only effect, or another doubt; inactive = no such curve, though single readings can be large or run the other way.

SMILES	Lassa entry inh	Shiga inhibitor	Pf growth 96h	Pf growth 48h	CHX counter	Marburg entry inh
On1onc2c3cc(-c4ccccc4)nc3ccc21	?	127.7*	.	?	69.3*	?
COc1cc(CNC(C)C23CC4CC(CC(C4)C2)C3)cc(OC)c1OC (centres undefined)	-25.6%	-4.8	?	11.7µM*	-3.2	?
FC(F)(F)c1ccccc1N1CC1c1ccncc1 (centres undefined)	.	-2.1	2.0%	.	-3.4	.
O=C(NCC(c1ccco1)N1CCOCC1)c1ccc(Cl)cc1 (centres undefined)	3.7%	.	45.9%	23.1%	.	13.9%
CNc1c(NS(=O)(=O)c2ccc(Cl)s2)c(=O)oc2ccccc12	1.1%	17.8	2.6%	1.5%	1.0	0.9%[46.1 µM]
CC(C)OC(=O)CCNc1n[nH]c(=O)[nH]c1=O	16.5%	-6.1	3.5%	-14.6%	-0.9	?
CN(CC(=O)Nc1ccccc1-c1ccccc1)Cc1ccccc1Cl	-7.6%	-3.6	?	?	5.4	11.2µM*
Cc1ccc(NC(=O)CSc2n[nH]c(-c3ccccn3)n2)cc1	?	2.4	10.7%	?	-5.0	4.47µM*
O=C(NCc1ccc(F)cc1)c1c2c(nc3ccccc13)CCN(Cc1ccccc1)C2	-1.0%	-5.4	0.0%	?	0.7	?
CCS(=O)(=O)N1CCC(C(=O)O)CC1	3.6%	-6.6	19.7%	3.1%	6.7	?
COc1ccc(CNCC(O)COc2ccc(C)cc2[N+](=O)[O-])cc1 (centres undefined)	.	69.1*	3.0%	?	34.6*	.
Cn1nnnc1Sc1ncnc2scc(-c3ccc([N+](=O)[O-])cc3)c12	.	.	3.7µM*	13.1µM*	.	.
CCc1ccc(CN(C)C(=O)c2cc(COc3c(F)cccc3F)on2)cc1	-22.8%	41.7	?	1.2%	22.7	-12.8%[46.1 µM]
Cc1cc(C)c(NC(=S)N(Cc2cccnc2)Cc2ccco2)c(C)c1	1.9%	-3.9	-0.8%	14.1%	-1.0	-8.8%
COC(=O)COc1cccc2c(=O)n(CC(=O)NCc3ccc(F)cc3)ccc12	.	-13.0	47.8%	56.2%	-0.7	.
O=C(Nc1ccccc1)/C(=C/c1ccccc1)NC(=O)c1ccco1	.	-3.9	84.6%	-12.1%	8.5	.
Cc1ccc(OCC(=O)Nc2ccccc2F)cc1	?	.	.	.	.	-26.3%
COCCn1c(NC(=S)NC(=O)C2CC2)cc(=O)[nH]c1=O	17.5%	-6.7	-0.8%	8.8%	-1.3	-1.1%
CCOc1ccc(CCNC(=O)c2ccc3c(=O)[nH]c4c(C(=O)NC(C)C)sc(=S)n4c3c2)cc1	.	0.8	3.29µM*	?	7.8	.
Cc1cccc(N2CC(C(=O)Nc3nnc(SCC(=O)Nc4cc(C)on4)s3)CC2=O)c1 (centres undefined)	11.1%	-2.2	-5.1%	-6.9%	-2.5	15.5%
CC(=O)c1ccc(NC(=O)Nc2cccnc2)cc1	.	23.3	-89.0%	-27.0%	27.9*	.
O=C(NCCCO)c1ccc(CSc2nc3ccccc3[nH]2)cc1	2.2%[46.1 µM]	31.1	1.8%	63.9%	10.7*	18.8%[46.1 µM]
COc1cccc([C@@H]2Oc3ccc(OC)cc3C(=O)[C@H]2O)c1	?	42.3*	3.7µM*	-21.6%	39.5*	?
O=C(NCC(c1ccco1)N1CCCC1)c1cccc(S(=O)(=O)Nc2ccc(F)cc2)c1 (centres undefined)	.	.	14.7µM*	13.1µM*	.	.
O=C(Oc1ccc(/C=N/NC(=O)c2ccco2)cc1)c1ccccc1	.	.	-106.6%	?	.	.
CN1C(=O)C(O)(CC(=O)c2ccc3c(c2)OCO3)c2ccccc21 (centres undefined)	7.7%	-2.2	25.5%	8.7%	-1.1	-3.5%
CN(C)C(=O)c1cc(C(=O)c2ccc(Cl)cc2Cl)c[nH]1	4.3%	98.8*	83.8%	.	51.0*	?

From PubChem
